# Data from PubChem BioAssay (EPA / NIEHS).
# Records with an inconclusive call do not appear. Calls of active or inactive are those of the source. How the source made its calls: active means hit-call score of the fitted dose curve at least 0.9, where 1 is the maximum; inconclusive means response in the unintended direction; inactive means score below 0.9.
# Columns and labels:
# [1] = biological target: human Dopamine Transporter (DAT), SLC6A3 (gene 6531) (UniProt Q01959); experiment: NVS_TR_hDAT: NovaScreen (NVS) Transporter Assay for human Dopamine Transporter (DAT) (AID 2283374);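 further: activity means loss of bound radioligand signal relative to DMSO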
# Procedure, shortened: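 Duplicate single-point screening at 25 uM preceded concentration-series follow-up of actives. Binding was measured by competitive displacement of a radioligand from DAT protein, filter-counted by scintillation 1 h after dosing. Decrease relative to DMSO taken as activity.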
# [2] = biological target: Peroxisome proliferator-activated receptor gamma (Homo sapiens) (UniProt P37231); experiment: NVS_NR_hPPARg: NovaScreen (NVS) Nuclear Receptor Binding Assay for human Peroxisome Proliferator-activated Receptor gamma (PPARg) (AID 2283370)
# Procedure, shortened: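 Fluorescence polarization readout of ligand binding to extracted human PPARg, measured at 2 h. Duplicate single-point screen at 25 uM, then concentration-series retesting; activity defined as signal loss versus DMSO.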
# [3] = biological target: Estrogen receptor beta (Homo sapiens) (UniProt Q92731); experiment: OT_ER_ERbERb_1440: Odyssey Thera (OT) 24-hour HEK293T Protein-Complementation Assay for Estrogen Receptor-beta/-beta Homodimer (AID 2283380);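 further: fluorescence gain from ER beta LBD homodimer complementation read by laser scanning cytometry; scored as signal increase over DMSO baseline for both agonists and antagonists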
# Procedure, shortened: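 Fluorescence increase, nuclear for agonists or whole-cell for antagonists, relative to DMSO vehicle, quantified by laser scanning cytometer after fixation and Draq5 staining. Readout from 24 h treatment of HEK293T cells carrying complementation-paired ER beta LBD (aa 310-547).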
# [4] = biological target: human Norepinephrine Transporter (NET), SLC6A2 (gene 6530) (UniProt P23975); experiment: NVS_TR_hNET: NovaScreen (NVS) Transporter Assay for human Norepinephrine Transporter (NET) (AID 2283377);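 further: cell-free membrane protein extracted from CHO cells expressing human NET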;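 on AC50: displacement of radioligand from human NET seen as loss of scintillation signal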
# Procedure, shortened: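 Single-concentration duplicate screen at 25 uM, then concentration-response for actives; displacement of specific radioligand from human NET in CHO membrane extracts, filter-based scintillation detection at 1 h relative to DMSO.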
# [5] = biological target: human Serotonin Transporter (SERT), SLC6A4 (gene 6532) (UniProt P31645); experiment: NVS_TR_hSERT: NovaScreen (NVS) Transporter Assay for human Serotonin Transporter (SERT) (AID 2283372)
# Procedure, shortened: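 Human platelet membrane preparation; displacement of radioligand from serotonin transporter measured after 1 h by filtration and scintillation counting. Single 25 uM duplicate screen, then concentration series for actives, with DMSO as negative baseline.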
# [6] = biological target: mouse Estrogen Receptor alpha (Era), Esr1 (gene 13982) (UniProt P19785); experiment: NVS_NR_mERa: NovaScreen (NVS) Nuclear Receptor Binding Assay for mouse Estrogen Receptor alpha (Era) (AID 2283378);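 further: hit means loss of bound radioligand signal relative to DMSO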
# Procedure, shortened: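 Filter radiodetection of radioligand displacement from extracted receptor protein, measured 18 h post-dose. Single 25 uM concentration in duplicate initially, with concentration-series follow-up. Binding loss fitted relative to DMSO.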
# [7] = biological target: Norway rat Vesicular Monoamine Transporter (VMAT2), neurotransmitter transporter, Slc18a2 (gene 25549) (UniProt Q01827); experiment: NVS_TR_rVMAT2: NovaScreen (NVS) Transporter Assay for Norway rat Vesicular Monoamine Transporter (VMAT2), neurotransmitter transporter (AID 2283376);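 further: actives lower the bound radioligand signal below the DMSO level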
# Procedure, shortened: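 Using rat forebrain membranes, specific radioligand binding to VMAT2 was measured by filtration and scintillation counting after 1 hour. Chemicals screened at 25 uM in duplicate, actives retested in concentration series, DMSO baseline.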
# [8] = biological target: Agonist Androgen Response Element (ARE), AR (gene 367) (UniProt P10275); experiment: OT_AR_ARELUC_AG_1440: Odyssey Thera (OT) 24-hour CHO-K1 Luciferase Assay for Agonist Androgen Response Element (ARE) (AID 2283379)
# Procedure, shortened: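 Readout: luciferase bioluminescence from CHO-K1 ARE-luc cells, measured 24 h post-dosing; agonism = increased mean luminescence vs DMSO controls, fitted in positive direction.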
# [9] = tested on: rat Norepinephrine Transporter (NET), gene 83511; experiment: NVS_TR_rNET: NovaScreen (NVS) Transporter Assay for rat Norepinephrine Transporter (NET) (AID 2283373)
# Procedure, shortened: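 Competitive radioligand displacement at the rat NET using forebrain membrane preparations, 1 h incubation, filter-based scintillation readout. Primary testing in duplicate at a single 25 uM concentration; confirmed actives retested across concentrations.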
# [10] = biological target: rat Serotonin Transporter (SERT), Slc6a4 (gene 25553) (UniProt P31652); experiment: NVS_TR_rSERT: NovaScreen (NVS) Transporter Assay for rat Serotonin Transporter (SERT) (AID 2283375)
# Procedure, shortened: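 Radioligand binding with competitive displacement on rat forebrain membrane preparations, counted by filtration and scintillation after 1 h. Primary single-point duplicates at 25 uM; active chemicals followed up in concentration-response. DMSO served as baseline.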
# human Dopamine Transporter (DAT), SLC6A3 (gene 6531), sequence (Q01959 whole entry, looked up): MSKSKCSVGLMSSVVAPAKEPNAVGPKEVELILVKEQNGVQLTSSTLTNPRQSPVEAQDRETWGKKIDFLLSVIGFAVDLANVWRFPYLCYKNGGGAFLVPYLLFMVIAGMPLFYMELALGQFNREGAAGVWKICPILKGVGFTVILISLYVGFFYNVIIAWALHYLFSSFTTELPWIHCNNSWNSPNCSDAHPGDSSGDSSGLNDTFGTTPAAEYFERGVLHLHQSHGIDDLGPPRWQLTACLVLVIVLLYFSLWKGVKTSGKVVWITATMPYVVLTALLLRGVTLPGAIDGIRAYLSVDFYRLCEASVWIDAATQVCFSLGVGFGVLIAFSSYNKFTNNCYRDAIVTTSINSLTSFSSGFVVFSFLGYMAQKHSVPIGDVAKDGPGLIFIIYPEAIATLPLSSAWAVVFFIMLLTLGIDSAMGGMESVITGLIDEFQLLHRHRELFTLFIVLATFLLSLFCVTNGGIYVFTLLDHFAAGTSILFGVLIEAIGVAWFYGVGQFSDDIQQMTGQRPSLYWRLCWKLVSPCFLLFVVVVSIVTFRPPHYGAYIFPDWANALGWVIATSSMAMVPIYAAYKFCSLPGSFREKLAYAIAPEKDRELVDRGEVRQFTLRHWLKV
# Estrogen receptor beta (Homo sapiens), sequence (Q92731 whole entry, looked up, the tested form may be a part): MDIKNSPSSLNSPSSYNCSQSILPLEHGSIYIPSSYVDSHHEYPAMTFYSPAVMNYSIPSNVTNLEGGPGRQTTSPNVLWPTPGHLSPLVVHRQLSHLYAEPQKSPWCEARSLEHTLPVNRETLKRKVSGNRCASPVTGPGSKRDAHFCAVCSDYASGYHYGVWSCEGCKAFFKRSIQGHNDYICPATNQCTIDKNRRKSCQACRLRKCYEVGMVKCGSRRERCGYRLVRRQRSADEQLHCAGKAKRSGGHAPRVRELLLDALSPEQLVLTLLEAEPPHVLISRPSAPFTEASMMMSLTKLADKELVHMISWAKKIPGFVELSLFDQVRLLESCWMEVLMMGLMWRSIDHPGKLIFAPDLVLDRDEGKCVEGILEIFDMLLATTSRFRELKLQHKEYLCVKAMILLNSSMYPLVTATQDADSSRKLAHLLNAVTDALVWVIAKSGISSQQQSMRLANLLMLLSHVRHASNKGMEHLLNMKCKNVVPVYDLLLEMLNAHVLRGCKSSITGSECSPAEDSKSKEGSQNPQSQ
# Peroxisome proliferator-activated receptor gamma (Homo sapiens), sequence (P37231 whole entry, looked up): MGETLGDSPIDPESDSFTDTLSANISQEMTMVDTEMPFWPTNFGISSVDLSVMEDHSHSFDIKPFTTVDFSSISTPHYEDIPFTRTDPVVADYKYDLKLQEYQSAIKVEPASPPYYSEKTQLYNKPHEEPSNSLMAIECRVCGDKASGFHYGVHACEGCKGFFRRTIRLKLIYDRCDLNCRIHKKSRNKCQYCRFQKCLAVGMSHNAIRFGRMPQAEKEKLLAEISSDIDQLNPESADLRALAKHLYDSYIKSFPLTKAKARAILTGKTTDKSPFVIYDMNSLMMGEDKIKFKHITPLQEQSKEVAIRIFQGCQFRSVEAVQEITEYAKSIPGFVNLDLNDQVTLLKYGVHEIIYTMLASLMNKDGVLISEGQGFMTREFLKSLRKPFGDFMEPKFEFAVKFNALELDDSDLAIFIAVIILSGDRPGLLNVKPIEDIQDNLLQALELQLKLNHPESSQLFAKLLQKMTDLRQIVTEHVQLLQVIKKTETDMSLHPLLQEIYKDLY
# Norway rat Vesicular Monoamine Transporter (VMAT2), neurotransmitter transporter, Slc18a2 (gene 25549), sequence (Q01827 whole entry, looked up): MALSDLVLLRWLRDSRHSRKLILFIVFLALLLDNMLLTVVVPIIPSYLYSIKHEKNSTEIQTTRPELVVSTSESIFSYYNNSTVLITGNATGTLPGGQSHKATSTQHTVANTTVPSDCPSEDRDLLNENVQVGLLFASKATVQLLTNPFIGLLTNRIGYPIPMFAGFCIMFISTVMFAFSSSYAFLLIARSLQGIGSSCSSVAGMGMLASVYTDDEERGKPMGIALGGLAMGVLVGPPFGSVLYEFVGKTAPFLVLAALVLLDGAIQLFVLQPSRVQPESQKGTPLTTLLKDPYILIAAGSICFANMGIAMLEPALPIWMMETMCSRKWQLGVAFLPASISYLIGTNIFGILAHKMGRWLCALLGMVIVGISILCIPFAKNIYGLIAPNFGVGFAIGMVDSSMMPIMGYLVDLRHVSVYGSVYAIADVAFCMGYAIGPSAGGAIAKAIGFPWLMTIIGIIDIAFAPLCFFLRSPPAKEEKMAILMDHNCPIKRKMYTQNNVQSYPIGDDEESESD
# mouse Estrogen Receptor alpha (Era), Esr1 (gene 13982), sequence (P19785 whole entry, looked up): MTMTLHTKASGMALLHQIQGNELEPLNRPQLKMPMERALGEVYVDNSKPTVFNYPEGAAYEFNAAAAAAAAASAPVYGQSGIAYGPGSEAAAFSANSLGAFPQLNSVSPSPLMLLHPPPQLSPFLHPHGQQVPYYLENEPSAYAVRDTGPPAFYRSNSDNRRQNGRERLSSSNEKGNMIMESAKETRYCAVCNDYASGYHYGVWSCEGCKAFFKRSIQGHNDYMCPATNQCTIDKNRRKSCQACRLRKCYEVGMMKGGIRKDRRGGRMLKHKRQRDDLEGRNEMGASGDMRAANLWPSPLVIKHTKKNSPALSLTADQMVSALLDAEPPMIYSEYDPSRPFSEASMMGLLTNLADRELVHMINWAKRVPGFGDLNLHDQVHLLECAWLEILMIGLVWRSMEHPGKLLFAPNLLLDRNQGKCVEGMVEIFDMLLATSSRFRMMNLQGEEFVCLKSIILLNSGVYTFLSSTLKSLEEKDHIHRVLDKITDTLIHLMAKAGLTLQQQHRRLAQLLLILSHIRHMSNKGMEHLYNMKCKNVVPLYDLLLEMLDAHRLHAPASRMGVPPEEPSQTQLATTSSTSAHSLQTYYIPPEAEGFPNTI
# human Norepinephrine Transporter (NET), SLC6A2 (gene 6530), sequence (P23975 whole entry, looked up): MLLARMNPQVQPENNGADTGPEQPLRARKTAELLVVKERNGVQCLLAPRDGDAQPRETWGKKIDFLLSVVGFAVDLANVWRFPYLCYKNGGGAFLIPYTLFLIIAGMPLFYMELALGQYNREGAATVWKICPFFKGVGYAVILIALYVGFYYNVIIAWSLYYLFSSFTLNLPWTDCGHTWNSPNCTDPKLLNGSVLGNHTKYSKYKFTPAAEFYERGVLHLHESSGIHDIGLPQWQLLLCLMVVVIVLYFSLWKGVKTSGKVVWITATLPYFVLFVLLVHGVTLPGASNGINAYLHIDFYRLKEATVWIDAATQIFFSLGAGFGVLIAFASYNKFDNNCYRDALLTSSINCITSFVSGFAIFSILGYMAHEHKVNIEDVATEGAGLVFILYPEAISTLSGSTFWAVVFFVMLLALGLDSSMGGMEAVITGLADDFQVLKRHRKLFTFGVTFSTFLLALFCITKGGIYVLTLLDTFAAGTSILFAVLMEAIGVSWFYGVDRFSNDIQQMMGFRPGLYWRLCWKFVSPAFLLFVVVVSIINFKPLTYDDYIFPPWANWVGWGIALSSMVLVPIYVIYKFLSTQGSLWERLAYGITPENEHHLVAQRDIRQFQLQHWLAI
# Agonist Androgen Response Element (ARE), AR (gene 367), sequence (P10275 whole entry, looked up): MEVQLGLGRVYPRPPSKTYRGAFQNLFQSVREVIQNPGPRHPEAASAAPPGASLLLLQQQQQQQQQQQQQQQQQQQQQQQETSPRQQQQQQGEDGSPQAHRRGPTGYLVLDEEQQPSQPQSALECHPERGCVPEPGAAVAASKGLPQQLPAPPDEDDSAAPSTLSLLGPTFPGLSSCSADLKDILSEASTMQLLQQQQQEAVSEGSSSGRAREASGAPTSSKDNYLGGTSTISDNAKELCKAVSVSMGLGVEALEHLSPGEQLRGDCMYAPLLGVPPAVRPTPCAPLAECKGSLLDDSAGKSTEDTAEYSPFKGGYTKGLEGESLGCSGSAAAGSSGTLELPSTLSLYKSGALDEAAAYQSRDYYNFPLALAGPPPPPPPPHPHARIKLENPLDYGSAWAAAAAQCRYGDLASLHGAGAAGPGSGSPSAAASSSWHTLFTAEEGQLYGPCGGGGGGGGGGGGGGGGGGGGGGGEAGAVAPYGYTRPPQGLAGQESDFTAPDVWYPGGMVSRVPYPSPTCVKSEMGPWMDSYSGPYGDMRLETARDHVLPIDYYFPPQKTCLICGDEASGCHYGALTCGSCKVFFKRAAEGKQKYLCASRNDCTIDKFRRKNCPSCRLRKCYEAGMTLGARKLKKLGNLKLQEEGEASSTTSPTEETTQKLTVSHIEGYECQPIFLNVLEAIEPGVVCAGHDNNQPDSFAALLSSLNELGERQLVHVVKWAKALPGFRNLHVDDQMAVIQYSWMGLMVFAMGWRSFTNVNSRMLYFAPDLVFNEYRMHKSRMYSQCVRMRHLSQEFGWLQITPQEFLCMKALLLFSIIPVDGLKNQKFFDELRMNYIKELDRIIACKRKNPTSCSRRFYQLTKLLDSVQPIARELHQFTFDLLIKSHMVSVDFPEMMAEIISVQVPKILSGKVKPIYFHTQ
# rat Serotonin Transporter (SERT), Slc6a4 (gene 25553), sequence (P31652 whole entry, looked up): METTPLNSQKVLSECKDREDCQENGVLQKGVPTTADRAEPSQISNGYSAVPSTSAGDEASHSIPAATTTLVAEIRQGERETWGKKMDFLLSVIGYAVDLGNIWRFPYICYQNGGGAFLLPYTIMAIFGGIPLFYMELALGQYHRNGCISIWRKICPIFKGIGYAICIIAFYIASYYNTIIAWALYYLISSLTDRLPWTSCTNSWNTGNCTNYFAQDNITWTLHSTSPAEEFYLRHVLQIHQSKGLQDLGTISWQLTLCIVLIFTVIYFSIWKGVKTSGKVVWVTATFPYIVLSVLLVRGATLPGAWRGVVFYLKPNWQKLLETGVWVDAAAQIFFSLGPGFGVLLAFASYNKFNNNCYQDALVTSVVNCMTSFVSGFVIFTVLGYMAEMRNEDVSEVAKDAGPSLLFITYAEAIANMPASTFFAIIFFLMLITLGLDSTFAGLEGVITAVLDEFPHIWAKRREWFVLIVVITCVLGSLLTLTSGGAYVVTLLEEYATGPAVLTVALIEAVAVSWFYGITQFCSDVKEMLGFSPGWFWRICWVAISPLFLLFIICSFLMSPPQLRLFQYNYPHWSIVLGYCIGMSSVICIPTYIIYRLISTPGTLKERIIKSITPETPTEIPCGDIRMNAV
smiles,measurement,setting,value
Clc1ccc(Oc2ccccc2)cc1,outcome,[1],inactive
CC(=O)c1ccc(-c2ccccc2)cc1,AC50,[1],10.9 µM (active)
CCOS(=O)(=O)OCC,outcome,[2],inactive
same,outcome,[3],inactive
Cc1cc(C)c(C(=O)P(=O)(c2ccccc2)c2ccccc2)c(C)c1,AC50,[1],13.6 µM (active)
same,outcome,[4],inactive
CCCN(CCC)c1c([N+](=O)[O-])cc(C(C)C)cc1[N+](=O)[O-],outcome,[5],inactive
same,outcome,[6],inactive
same,AC50,[3],7.26 µM (active)
CC1(C)CN=C(NN=C(/C=C/c2ccc(C(F)(F)F)cc2)/C=C/c2ccc(C(F)(F)F)cc2)NC1,outcome,[2],inactive
same,AC50,[7],0.109 µM (active)
same,AC50,[4],1.6 µM (active)
same,outcome,[8],inactive
same,outcome,[3],inactive
O=c1ssc(Cl)c1Cl,outcome,[2],inactive
same,AC50,[1],14.5 µM (active)
same,AC50,[4],18.3 µM (active)
CCC(C)(C)c1ccc(O)cc1,outcome,[9],inactive
same,AC50,[1],10 µM (active)
same,AC50,[4],16.1 µM (active)
same,AC50,[6],25 µM (active)
same,AC50,[3],4.88 µM (active)
O=[N+]([O-])c1ccc(Cl)c(Cl)c1,AC50,[2],9.12 µM (active)
same,outcome,[1],inactive
same,outcome,[4],inactive
CSC(C)(C)C=NO,outcome,[2],inactive
same,outcome,[1],inactive
O=C(O)C(Cl)Cl,outcome,[7],inactive
CCOP(=S)(OCC)SCSCC,outcome,[2],inactive
same,outcome,[3],inactive
CC(C)(C)c1ccccc1OP(=O)(Oc1ccccc1)Oc1ccccc1,AC50,[1],9.69 µM (active)
CCCCN(CC)C(=O)SCCC,outcome,[2],inactive
same,outcome,[6],inactive
same,outcome,[8],inactive
same,outcome,[3],inactive
CC(C)(C)OOC(C)(C)C,outcome,[2],inactive
same,outcome,[3],inactive
CC(C)Nc1ccc(Nc2ccccc2)cc1,AC50,[1],1.69 µM (active)
same,AC50,[4],2.93 µM (active)
Oc1ccc(I)cc1,AC50,[10],2.5 µM (active)
same,outcome,[7],inactive
same,AC50,[4],19.8 µM (active)
